We go through 173 sequences from publication PMC6212790, “How bacterial xenogeneic silencer rok distinguishes foreign from self DNA in its resident genome”.

The full ranking holds about 33,000 sequences; the median of “e-score” is about -0.038, and the highest 2% start at about 0.33. The sample as a whole holds a higher share of the highest values than the screen did.

This assay addresses T1, GST-Rok-C97-191 (Bacillus subtilis subsp. subtilis str. …, UniProt O34857 97-191).
T1 sequence: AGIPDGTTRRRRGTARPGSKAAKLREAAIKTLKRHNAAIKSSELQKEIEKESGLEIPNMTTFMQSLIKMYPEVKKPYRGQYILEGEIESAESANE
Description: protein binding microarray; Rok is a gene silencer of Bacillus subtilis; high values mean tight binding. The conditions noted are these: protein: recombinant; tags: GST (pTH5325, pDEST15-Magic modified); dsDNA, one strand shown. Put shortly:
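Every oligonucleotide joins a 25-mer constant primer to a 35-mer variable part drawn from a de Bruijn sequence of order 10, so each non-palindromic 8-mer appears at least 32 times and each palindromic 8-mer 16 times. The preference for every 8-mer is reported as a unitless, rank-based enrichment score (E-score). This score spans 0.5 for the most favored 8-mer to −0.5 for the most disfavored.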
As for ATTAAAAT, the binding signal is 0.218 E-score. For the sequence AACCTCAA, the binding signal was determined as -0.0809 E-score. Under GTTTGTTA stands 0.13 E-score.

As to CGGAAAGA, the binding signal came to -0.135 E-score. On to GTAACCAA, for which the binding signal came out at 0.000641 E-score. In the case of CTAACTAA, the binding signal came out at 0.288 E-score. Consider CGTTTGTA, for which the binding signal was 0.113 E-score. Next, TACCGGTA: 0.355 E-score. Under AATTGGTC stands -0.0353 E-score; under ATATAATC, 0.201 E-score; under GGAAACCA, -0.105 E-score. Next, GACTAGAA: 0.206 E-score; CATAATAG: 0.136 E-score. Consider TCTCCGAA, for which the binding signal was found to be 0.161 E-score. Next, GCCGGACA: 0.0879 E-score; CACTTGGC: -0.143 E-score. As for ATGCCCTA, the binding signal came to -0.00598 E-score. Next, GGTAACTA: 0.336 E-score; CACTAGTA: 0.253 E-score. Next, AAATGCCC: 0.00515 E-score.

In the case of ATAAACTG, the binding signal was 0.199 E-score. Next, AGATATTG: 0.186 E-score; ACCGTAGT: 0.0984 E-score; ATCCTGTA: 0.176 E-score. Turning to ACCACCAT, the binding signal is -0.0276 E-score. Under CAGCTAAA stands 0.0943 E-score; under GGTAGCGA, 0.0646 E-score. For CGCATGAC, the binding signal is -0.0389 E-score. Next, GAAGCGTC: -0.188 E-score.

As to GCTAGCCA, the binding signal turned out to be 0.153 E-score. As for CGTAGCCC, the binding signal is -0.128 E-score.

Consider CATATCGA, for which the binding signal came out at 0.0885 E-score.

Consider ACTATATG, for which the binding signal worked out at 0.283 E-score. GATTACAA: the binding signal turned out to be 0.134 E-score. On to CATTGCTA, for which the binding signal is 0.118 E-score.

As to GATATTAA, the binding signal is 0.379 E-score.

In the case of TAGTCGCA, the binding signal was 0.00372 E-score. Regarding ATTTGGAA, the binding signal amounted to 0.102 E-score. As for AAAAACTA, the binding signal was 0.426 E-score. Regarding GGTAATCA, the binding signal was -0.186 E-score. ATATAGGG: the binding signal was -0.00212 E-score. Next, GCAACATA: 0.217 E-score. With CGAAGGAG, the binding signal was -0.0169 E-score. Next, ACCACTCG: -0.181 E-score. Under CTAGTAGA stands 0.382 E-score; under ATTAGTAG, 0.319 E-score.

Regarding ACACTACG, the binding signal was -0.0248 E-score. Under AGTTTCTC stands 0.244 E-score. For the sequence ATTATTAC, the binding signal was determined as 0.387 E-score. Under ATAGCTAT stands 0.402 E-score. Regarding ATCTACGA, the binding signal was found to be 0.333 E-score.

ACCTACTC: the binding signal is 0.0493 E-score.

Take CAATTTAC: the binding signal came to 0.357 E-score. With CGGAGTCC, the binding signal is -0.199 E-score. As for GGTTATAA, the binding signal worked out at 0.0781 E-score. Under ACACTACC stands -0.0628 E-score. Under ACAGGCGG stands -0.187 E-score; under AAAATGTA, 0.316 E-score; under ATAGATTA, 0.331 E-score. For ATAAAGGC, the binding signal amounted to 0.052 E-score.

With CTATAGTA, the binding signal is 0.371 E-score.

For AATGTAAA, the binding signal was found to be 0.329 E-score.

On to TATGGAGA, for which the binding signal is 0.0429 E-score. As to ATTACTAG, the binding signal was 0.392 E-score.

On to CGTACTTA, for which the binding signal was 0.23 E-score. As for AGGTAGAG, the binding signal was determined as 0.118 E-score.

Regarding ATTAATTC, the binding signal stood at 0.147 E-score. Turning to TAGTTTAA, the binding signal amounted to 0.345 E-score.

As to TAGATACA, the binding signal came out at 0.329 E-score. For the sequence ATAGAATA, the binding signal was determined as 0.354 E-score. In the case of ACATTACT, the binding signal is 0.263 E-score.

On to ACCATTGG, for which the binding signal stood at -0.182 E-score. Regarding ATAGTTCG, the binding signal stood at 0.354 E-score. Next, TAATGGTA: 0.325 E-score. Next, CTCGACGA: -0.162 E-score. Next, AGTAAAAG: 0.267 E-score; AGGACTAG: -0.0267 E-score; ATTAGGGC: -0.073 E-score. Regarding ACAAGTCT, the binding signal was -0.182 E-score.

For AAATATTA, the binding signal came out at 0.355 E-score. In the case of CTGTAAAA, the binding signal is 0.0478 E-score.

For AATTAGTA, the binding signal worked out at 0.408 E-score. Under AACTACAT stands 0.364 E-score. In the case of GTACTATA, the binding signal is 0.436 E-score. Next, CACTAATA: 0.33 E-score; AATGTAGC: 0.144 E-score. Next, GACTACCA: 0.141 E-score; GAAATGGC: -0.16 E-score; AGAAATAG: 0.326 E-score. Regarding TACAGTCA, the binding signal was 0.144 E-score. CCTAATTC: the binding signal was 0.115 E-score. Under ATTGCGCC stands -0.134 E-score. Regarding GTTAGTAA, the binding signal came out at 0.163 E-score. Take AGTTTGTC: the binding signal is 0.0866 E-score.

As for GAATAGTA, the binding signal amounted to 0.325 E-score. Under CGTTTCAG stands -0.0327 E-score; under TCATACCA, 0.0725 E-score; under AATAAGAC, 0.0721 E-score. Next, ATAATTAA: 0.298 E-score; TATTTACA: 0.235 E-score. Under ATCTTCAT stands 0.204 E-score; under CATCTGAA, -0.0216 E-score; under GTTCCTGA, -0.0326 E-score.

Take ACTACTTA: the binding signal is 0.415 E-score. CGTAAAAA: the binding signal worked out at -0.0178 E-score.

In the case of CAAGGTAA, the binding signal was 0.166 E-score. Under AAGGGTGC stands -0.165 E-score; under ACTCCAGC, 0.114 E-score; under AAGCAAGC, -0.165 E-score. As for GCATCCAA, the binding signal was -0.0621 E-score. Next, AAGCTTGC: -0.0667 E-score; GCATAGAC: -0.0624 E-score; AGTTAAAA: 0.324 E-score. Next, AGGTTCAG: 0.0249 E-score.

For TATAGTAA, the binding signal is 0.346 E-score. For the sequence ACCTTCCG, the binding signal came out at -0.0992 E-score.

As for TGCGCTAA, the binding signal was -0.0024 E-score. In the case of AGAAACTG, the binding signal worked out at 0.0822 E-score.

In the case of AATCGTCG, the binding signal is -0.0319 E-score. Turning to CTATTCTA, the binding signal worked out at 0.287 E-score. For AATATTGG, the binding signal was determined as -0.0277 E-score. Next, TATAGTGA: 0.199 E-score.

In the case of GAATCGCA, the binding signal worked out at -0.139 E-score. Next, CTACTAAG: 0.261 E-score; CGTGCAGC: -0.0438 E-score; CAGTTATA: 0.187 E-score.

On to CTAATTTA, for which the binding signal stood at 0.305 E-score. Next, ACTACAAG: 0.137 E-score; CTATTGTC: -0.0498 E-score. Under CTTGAAGA stands -0.0244 E-score; under ATAATATG, 0.244 E-score.

For AATATTAA, the binding signal is 0.285 E-score.

Take ACGGTTAT: the binding signal was 0.165 E-score. Consider ACGTGGCG, for which the binding signal turned out to be -0.166 E-score. Turning to CGCTTTCC, the binding signal is -0.13 E-score. With AAATACGG, the binding signal was 0.213 E-score. Under TAATATAA stands 0.309 E-score; under AACTAGAG, 0.0733 E-score. Take CATATCTA: the binding signal is 0.34 E-score.

On to AGGTAGTG, for which the binding signal was -0.0194 E-score. CGTCCACG: the binding signal was -0.161 E-score.

With AATCTGGA, the binding signal worked out at -0.12 E-score. Under ATAAGAAT stands 0.215 E-score; under GGTCCGAC, -0.143 E-score.

As for ATTTTGAC, the binding signal worked out at 0.235 E-score. Under TAATTCTA stands 0.331 E-score; under AATAACCG, 0.184 E-score; under ATATATTC, 0.374 E-score.

For the sequence CTTTGTAC, the binding signal was 0.249 E-score. Next, CGGTAAAC: 0.0274 E-score; CCGTCGAA: 0.0267 E-score. In the case of AGGAGACG, the binding signal was -0.19 E-score. For GAGTAGTA, the binding signal was 0.305 E-score. With AACAGTAG, the binding signal is 0.362 E-score. Under ATATAAAC stands 0.33 E-score; under GGAATGCA, -0.0343 E-score; under TGGAGGAA, -0.00731 E-score. As to CAAACTAC, the binding signal stood at 0.446 E-score. Next, TAACAATA: 0.292 E-score; CTAGAAAC: 0.34 E-score; ACTGCGCG: -0.0406 E-score.

For the sequence GATCTACA, the binding signal was found to be 0.29 E-score. For CACAAGAA, the binding signal came to -0.0545 E-score. Turning to GGCTATAC, the binding signal stood at -0.00424 E-score. Next, GATAAAGC: -0.0584 E-score; GCAGATAA: 0.127 E-score. Under GGTACTAA stands 0.249 E-score; under CGACAACC, -0.054 E-score; under GAAGAGGA, -0.151 E-score. Next, AAGCTGAT: -0.0275 E-score. For the sequence ATAGTATC, the binding signal was determined as 0.278 E-score. Next, CAATAGTC: 0.0177 E-score. Next, AATATAGA: 0.309 E-score.
